# From the supplement of paper PMC10037445
# The full ranking holds about 2,900 compounds; the median of “NF-kB SEAP reporter activity, fold change vs agonist alone” is about 0.99, and the highest 2% start at about 2.6. The sample as a whole holds a higher share of the highest values than the screen did.
# Columns and labels:
# [1] = test system: RAW-Dual; assay: NF-kB SEAP reporter activity, fold change vs agonist alone; cytotoxicity flag (confluency mask): not cytotoxic; higher = enhanced NF-kB activity
# How it was run: (§1)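 Library stock was pin-tooled at 50 nL into 384-well plates of RAW-Dual macrophages (50,000 cells/well, DMEM), followed 1 h later by a PRR agonist, and the cells were kept at 37 °C, 5% CO2. Supernatant collected after 20 hours was read for IRF by QuantiLuc luminescence and for NF-κB by QuantiBlue absorbance at 620 nm. Reporter activity is fold change over agonist-alone wells, and a well counted as cytotoxic when its IncuCyte confluency was below 70% of agonist controls in both mask sets.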
# [2] = test system: RAW-Dual; assay: NF-kB SEAP reporter activity, fold change vs agonist alone; higher = enhanced NF-kB activity; details: library stock concentration (final ~1000-fold dilution): 10 mM
# How it was run: as §1
# [3] = test system: RAW-Dual; assay: NF-kB SEAP reporter activity, fold change vs agonist alone; cytotoxicity flag (confluency mask): cytotoxic (confluency <70% of control); higher = enhanced NF-kB activity
# How it was run: as §1
# [4] = agonist: ODN 1826 (TLR9) 0.5 ug/mL
# [5] = agonist: Pam2CSK4 (TLR2/6) 0.1 ug/mL
# [6] = agonist: Pam3CSK4 (TLR2/1) 0.1 ug/mL
# [7] = cytotoxicity flag (confluency mask): not cytotoxic, agonist: Imiquimod (TLR7) […]
# [8] = cytotoxicity flag (confluency mask): not cytotoxic, agonist: MPLA (TLR4) […]
smiles,measurement,setting,value
CC1OC(=O)C(C)C1CC(O)C(C)(O)C1CCC2(O)C3=CC(=O)C4CC(O)C(O)CC4(C)C3CCC12C (stereo not drawn) (library stock concentration (final ~1000-fold dilution): 10 mM),NF-kB SEAP reporter activity,[1]; agonist: LPS (TLR4) 0.1 ug/mL,1.18
same,NF-kB SEAP reporter activity,[1]; [4],1.02
same,NF-kB SEAP reporter activity,[1]; [5],1.16
same,NF-kB SEAP reporter activity,[1]; [6],1.23
CC1OC(=O)C(C)C1CC(O)C(C)(O)C1CCC2(O)C3=CC(=O)C4CC(O)C(O)CC4(C)C3CCC12C (stereo not drawn),NF-kB SEAP reporter activity,[2]; [7],1.02
same,NF-kB SEAP reporter activity,[2]; [8],1.05
CCOc1cc(N)c([N+](=O)[O-])cc1C(=O)NC1CCN(CC2CC=CCC2)CC1.O=C(O)C(O)C(O)C(=O)O (stereo not drawn),NF-kB SEAP reporter activity,[2]; [7],1.28
same,NF-kB SEAP reporter activity,[2]; [8],1.03
CCOc1cc(N)c([N+](=O)[O-])cc1C(=O)NC1CCN(CC2CC=CCC2)CC1.O=C(O)C(O)C(O)C(=O)O (stereo not drawn) (library stock concentration (final ~1000-fold dilution): 10 mM),NF-kB SEAP reporter activity,[1]; agonist: LPS (TLR4) 0.1 ug/mL,1.38
same,NF-kB SEAP reporter activity,[1]; [4],0.18
same,NF-kB SEAP reporter activity,[1]; [5],0.898
same,NF-kB SEAP reporter activity,[1]; [6],0.739
CCC(Nc1ncnc2[nH]cnc12)c1oc2ccccc2c(=O)c1-c1cccc(F)c1 (stereo not drawn),NF-kB SEAP reporter activity,[2]; [7],0.582
same,NF-kB SEAP reporter activity,[2]; [8],0.924
CCC(Nc1ncnc2[nH]cnc12)c1oc2ccccc2c(=O)c1-c1cccc(F)c1 (stereo not drawn) (library stock concentration (final ~1000-fold dilution): 10 mM),NF-kB SEAP reporter activity,[1]; agonist: LPS (TLR4) 0.1 ug/mL,0.907
same,NF-kB SEAP reporter activity,[1]; [4],0.718
same,NF-kB SEAP reporter activity,[1]; [5],0.443
same,NF-kB SEAP reporter activity,[1]; [6],0.61
O=C(Oc1cccc(F)c1OC(=O)c1cccc(O)c1)c1cccc(O)c1 (library stock concentration (final ~1000-fold dilution): 10 mM),NF-kB SEAP reporter activity,[3]; agonist: LPS (TLR4) 0.1 ug/mL,1.21
same,NF-kB SEAP reporter activity,[3]; [4],0.597
same,NF-kB SEAP reporter activity,[3]; [5],0.639
same,NF-kB SEAP reporter activity,[3]; [6],0.541
O=C(Oc1cccc(F)c1OC(=O)c1cccc(O)c1)c1cccc(O)c1,NF-kB SEAP reporter activity,"[2]; cytotoxicity flag (confluency mask): cytotoxic (confluency <70% of control), agonist: Imiquimod (TLR7) […]",0.964
same,NF-kB SEAP reporter activity,"[2]; cytotoxicity flag (confluency mask): cytotoxic (confluency <70% of control), agonist: MPLA (TLR4) […]",1.24
CC(C)C(NC(=O)c1ccc2ccccc2n1)C(=O)NC(CC(=O)O)C(=O)COc1c(F)cccc1F (stereo not drawn),NF-kB SEAP reporter activity,[2]; [7],1.01
same,NF-kB SEAP reporter activity,[2]; [8],1.14
CC(C)C(NC(=O)c1ccc2ccccc2n1)C(=O)NC(CC(=O)O)C(=O)COc1c(F)cccc1F (stereo not drawn) (library stock concentration (final ~1000-fold dilution): 10 mM),NF-kB SEAP reporter activity,[1]; agonist: LPS (TLR4) 0.1 ug/mL,1.05
same,NF-kB SEAP reporter activity,[1]; [4],1.05
same,NF-kB SEAP reporter activity,[1]; [5],1.03
same,NF-kB SEAP reporter activity,[1]; [6],1.26
CC12CCC3C(CCC4C(C)(C(=O)O)CCCC34C)(CC1=O)C2 (stereo not drawn) (library stock concentration (final ~1000-fold dilution): 10 mM),NF-kB SEAP reporter activity,[1]; agonist: LPS (TLR4) 0.1 ug/mL,1.41
same,NF-kB SEAP reporter activity,[1]; [4],1.11
same,NF-kB SEAP reporter activity,[1]; [5],1.13
same,NF-kB SEAP reporter activity,[1]; [6],1.02
CC12CCC3C(CCC4C(C)(C(=O)O)CCCC34C)(CC1=O)C2 (stereo not drawn),NF-kB SEAP reporter activity,[2]; [7],0.95
same,NF-kB SEAP reporter activity,[2]; [8],1.14
O=C1OC(=O)C2C3CCC(O3)C12 (stereo not drawn),NF-kB SEAP reporter activity,[2]; [7],1.93
same,NF-kB SEAP reporter activity,[2]; [8],2.03
O=C1OC(=O)C2C3CCC(O3)C12 (stereo not drawn) (library stock concentration (final ~1000-fold dilution): 10 mM),NF-kB SEAP reporter activity,[1]; agonist: LPS (TLR4) 0.1 ug/mL,3.23
same,NF-kB SEAP reporter activity,[1]; [4],2
same,NF-kB SEAP reporter activity,[1]; [5],1.84
same,NF-kB SEAP reporter activity,[1]; [6],1.76
CC(C)(C)NC(=O)C1CN(Cc2cccnc2)CCN1CC(O)CC(Cc1ccccc1)C(=O)NC1c2ccccc2CC1O.O=S(=O)(O)O (stereo not drawn),NF-kB SEAP reporter activity,[2]; [7],1.07
same,NF-kB SEAP reporter activity,[2]; [8],1.21
CC(C)(C)NC(=O)C1CN(Cc2cccnc2)CCN1CC(O)CC(Cc1ccccc1)C(=O)NC1c2ccccc2CC1O.O=S(=O)(O)O (stereo not drawn) (library stock concentration (final ~1000-fold dilution): 10 mM),NF-kB SEAP reporter activity,[1]; agonist: LPS (TLR4) 0.1 ug/mL,1.3
same,NF-kB SEAP reporter activity,[1]; [4],1.15
same,NF-kB SEAP reporter activity,[1]; [5],1.2
same,NF-kB SEAP reporter activity,[1]; [6],1.34
